# Reference: PMC5700166
# Biological target: T1, GST-Aq-NF-kB (Amphimedon queenslandica, UniProt A9Y5G7 2-389)
# T1 sequence: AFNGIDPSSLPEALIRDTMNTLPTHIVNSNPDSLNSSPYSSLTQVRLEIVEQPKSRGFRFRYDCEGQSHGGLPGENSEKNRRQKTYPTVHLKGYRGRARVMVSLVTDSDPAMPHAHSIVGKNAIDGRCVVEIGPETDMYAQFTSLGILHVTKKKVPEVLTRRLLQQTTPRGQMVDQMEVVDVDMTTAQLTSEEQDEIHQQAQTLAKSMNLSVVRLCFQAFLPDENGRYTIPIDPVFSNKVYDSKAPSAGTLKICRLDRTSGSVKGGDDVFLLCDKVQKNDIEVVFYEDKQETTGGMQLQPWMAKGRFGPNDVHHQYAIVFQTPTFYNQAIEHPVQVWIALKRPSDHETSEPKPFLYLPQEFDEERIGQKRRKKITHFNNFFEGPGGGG
# Assay: protein-binding microarray (PBM); PBM: ~300 nM protein, 6 mM HEPES pH 7.8, 80 mM KCl, 0.5 mM EDTA, 0.5 mM EGTA, 6% glycerol, 35 ng/ul poly-dIdC, 1% milk, 1 h, room temperature; Ap Aiptasia and Nv Nematostella (sea anemones) / Co Capsaspora / Aq Amphimedon (sponge) / Dm Drosophila / Hu human; RHD is the Rel homology domain; high values mean tight binding
# Conditions: dsDNA, one strand shown
row,Sequence,binding signal [z-score]
1,CCGATTAACATCAAAAAATCACCTGATGTTAATCGGGTCTTGATTCGCTTGACGCTGCTG,3.98
2,CCGATTAACATCAGGGCTCCCCCTGATGTTAATCGGGTCTTGATTCGCTTGACGCTGCTG,8.12
3,CCGATTAACATCAAACGTTCCCCTGATGTTAATCGGGTCTTGATTCGCTTGACGCTGCTG,4.66
4,CCGATTAACATCAGAAGACCCCCTGATGTTAATCGGGTCTTGATTCGCTTGACGCTGCTG,4.82
5,CCGATTAACATCAGGTGTTTCCATGATGTTAATCGGGTCTTGATTCGCTTGACGCTGCTG,1.98
6,CCGATTAACATCACCCTCGAGGGTGATGTTAATCGGGTCTTGATTCGCTTGACGCTGCTG,1.65
7,CCGATTAACATCAGGAAAGGCCCTGATGTTAATCGGGTCTTGATTCGCTTGACGCTGCTG,5.31
8,CCGATTAACATCAGAAAATCACCTGATGTTAATCGGGTCTTGATTCGCTTGACGCTGCTG,3.39
9,CCGATTAACATCACGGGAAGCCCTGATGTTAATCGGGTCTTGATTCGCTTGACGCTGCTG,4.42
10,CCGATTAACATCAGGGGCTTCCATGATGTTAATCGGGTCTTGATTCGCTTGACGCTGCTG,5.03
11,CCGATTAACATCAAAAAAACCCTTGATGTTAATCGGGTCTTGATTCGCTTGACGCTGCTG,6.78
12,CCGATTAACATCAGGAGATCCCCTGATGTTAATCGGGTCTTGATTCGCTTGACGCTGCTG,8.6
13,CCGATTAACATCAGGACTGCCCCTGATGTTAATCGGGTCTTGATTCGCTTGACGCTGCTG,7.05
14,CCGATTAACATCAAGGGGGGGACTGATGTTAATCGGGTCTTGATTCGCTTGACGCTGCTG,4.98
15,CCGATTAACATCAAAATACCCCTTGATGTTAATCGGGTCTTGATTCGCTTGACGCTGCTG,6.58
16,CCGATTAACATCACTAAACCCCCTGATGTTAATCGGGTCTTGATTCGCTTGACGCTGCTG,4.92
17,CCGATTAACATCAGATAAACCCCTGATGTTAATCGGGTCTTGATTCGCTTGACGCTGCTG,4.77
18,CCGATTAACATCAGGGGGGGTAATGATGTTAATCGGGTCTTGATTCGCTTGACGCTGCTG,4.38
19,CCGATTAACATCAGGGCCTTTTGTGATGTTAATCGGGTCTTGATTCGCTTGACGCTGCTG,2.46

row,Sequence,binding signal [z-score]
1,CCGATTAACATCACGGGCTTCCCTGATGTTAATCGGGTCTTGATTCGCTTGACGCTGCTG,4.57
2,CCGATTAACATCAGCCCCGGTGTTGATGTTAATCGGGTCTTGATTCGCTTGACGCTGCTG,2.37
3,CCGATTAACATCAGAAAAACACCTGATGTTAATCGGGTCTTGATTCGCTTGACGCTGCTG,3.91
4,CCGATTAACATCAGGGGGGGACATGATGTTAATCGGGTCTTGATTCGCTTGACGCTGCTG,4.34
5,CCGATTAACATCAGGCGAACCCCTGATGTTAATCGGGTCTTGATTCGCTTGACGCTGCTG,2.96
6,CCGATTAACATCACGGTGTTTCCTGATGTTAATCGGGTCTTGATTCGCTTGACGCTGCTG,2.67
7,CCGATTAACATCAGGGAGTGCCCTGATGTTAATCGGGTCTTGATTCGCTTGACGCTGCTG,5.66
8,CCGATTAACATCAATTCCCCCCGTGATGTTAATCGGGTCTTGATTCGCTTGACGCTGCTG,5.76
9,CCGATTAACATCAGGACCTTCCCTGATGTTAATCGGGTCTTGATTCGCTTGACGCTGCTG,5.89
10,CCGATTAACATCACCCGGGTAAATGATGTTAATCGGGTCTTGATTCGCTTGACGCTGCTG,1.02
11,CCGATTAACATCACGGAAATACCTGATGTTAATCGGGTCTTGATTCGCTTGACGCTGCTG,4.47
12,CCGATTAACATCAGGAAGATCCCTGATGTTAATCGGGTCTTGATTCGCTTGACGCTGCTG,5.44
13,CCGATTAACATCAAGGGACTTCCTGATGTTAATCGGGTCTTGATTCGCTTGACGCTGCTG,6.58
14,CCGATTAACATCAAAAAAACACCTGATGTTAATCGGGTCTTGATTCGCTTGACGCTGCTG,4.34
15,CCGATTAACATCAGGACATACCCTGATGTTAATCGGGTCTTGATTCGCTTGACGCTGCTG,5.54
16,CCGATTAACATCAGAAATTACCCTGATGTTAATCGGGTCTTGATTCGCTTGACGCTGCTG,5.95
17,CCGATTAACATCACGGAAACACCTGATGTTAATCGGGTCTTGATTCGCTTGACGCTGCTG,2.29
18,CCGATTAACATCAGGCCTTCCCCTGATGTTAATCGGGTCTTGATTCGCTTGACGCTGCTG,7.14
